According to PubChem BioAssay:
For some of these results: Entries with a potency or affinity are not part of this list. Activity calls are given as the source filed them.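 How the source made its calls, unless noted: active means primary screen active and over 50% activation in each of two duplicate runs; inactive means the rest.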

How the values were obtained:
[1] = system: TRPC4 beta (transient receptor potential cation channel C4), mouse; test: activators of mouse TRPC4 channel, confirmation, cell-based, Fluo4 calcium, HEK293 TRPC4beta/mu-opioid, duplicates, 10 µM (AID 2426;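 active means fluorescence ratio normalized to control raised more than 50% in primary screen plus both repeat runs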;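 on activation: percent rise of integrated ratio over buffer wells lacking compound which define 0%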); details: Fluo4 calcium fluorescence, at 10 µM; active compounds read high
[2] = system: transient receptor potential cation channel C4 beta (TRPC4), mouse; test: activators of mouse TRPC4 channel, confirmation, cell-based, second round, Fluo4, HEK293 TRPC4beta/mu-opioid, 1 µM (AID 2461); details: Fluo4 calcium fluorescence, at 1 µM; active compounds read high
[3] = system: TRPC4 (transient receptor potential cation channel C4 beta), mouse; test: positive allosteric modulators of mouse TRPC4, confirmation, cell-based, second round, Fluo-4, HEK293 TRPC4beta/mu-opioid, 1 µM (AID 2554;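 active means primary screen hit whose fluorescence ratio, in both repeats, exceeds the weak agonist control mean by 3 SD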); details: DAMGO EC20, Fluo-4 calcium flux, at 1 µM; active compounds read high
[4] = system: TRPC4 beta (transient receptor potential cation channel C4), mouse; test: positive allosteric modulators of mouse TRPC4, confirmation, cell-based, Fluo-4, HEK293 TRPC4beta/mu-opioid (AID 2555;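 active means primary screen hit whose calcium fluorescence ratio, in both repeats, exceeds the weak agonist control mean by 3 SD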); details: DAMGO EC20, Fluo-4 calcium flux, at 10 µM; active compounds read high
[5] = molecular target: Short transient receptor potential channel 4 (Mus musculus) (UniProt Q9QUQ5); test: inhibitors of mouse TRPC4 channel, confirmation, cell-based, Fluo4, HEK293 TRPC4beta/mu-opioid (AID 2636;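 active means calcium signal cut by more than 3 SD below the full-agonist control yet still positive, in both repeats and the earlier primary screen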); details: DAMGO, Fluo4 calcium flux, at 10 µM; active compounds read high
[6] = molecular target: Short transient receptor potential channel 4 (Mus musculus) (UniProt Q9QUQ5); test: inhibitors of mouse TRPC4 channel, confirmation, cell-based, second round, Fluo4, HEK293 TRPC4beta/mu-opioid, 1 µM (AID 2637;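 active means calcium signal ratio cut to more than 3 SD under the fully stimulated control mean yet still positive, in both repeats and the primary screen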;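 on inhibition: percent of integrated ratio relative to wells lacking test compound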); details: Fluo4 calcium flux, DAMGO, at 1 µM; active compounds read high
[7] = molecular target: Short transient receptor potential channel 4 (Mus musculus) (UniProt Q9QUQ5); test: TRPC4 positive allosteric modulators, dose response, cell-based, HEK293 TRPC4/mu-opioid, Fluo-4 calcium, EC20 DAMGO (AID 434941;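 active means earlier screen potentiator hit that boosts the TRPC4 ion channel at some dose, with a dose response; inactive means no potentiation, no dose response, or not a prior hit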;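 further: calcium entry triggered by an EC20 dose of DAMGO at the co-expressed mu-opioid receptor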)
[8] = molecular target: Short transient receptor potential channel 6 (Mus musculus) (UniProt Q61143); test: inhibition of mouse TRPC6 channel, confirmation, selectivity assay for TRPC4 inhibitor project, cell-based, HEK293, membrane potential dye, duplicate (AID 434948;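 active means active in primary screen and both duplicates, each dropping signal beyond three positive-control SD with fluorescence still positive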); details: HEK293 TRPC6, membrane potential dye fluorescence, at 10 µM, stimulated with maximal-effect acetylcholine; active compounds read high
[9] = molecular target: Short transient receptor potential channel 6 (Mus musculus) (UniProt Q61143); test: activation of mouse TRPC6 channel, confirmation, selectivity assay for TRPC4 activator project, cell-based, HEK293, membrane potential dye, duplicate (AID 434950;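 active means membrane potential signal rise above negative control mean plus 3 SD in both duplicates, also active in the earlier TRPC4 screen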;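 on activation: 0% = buffer only wells and 100% = acetylcholine maximal-effect wells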); details: HEK293 TRPC6, membrane potential fluorescence, at 10 µM; active compounds read high
[10] = molecular target: Short transient receptor potential channel 6 (Mus musculus) (UniProt Q61143); test: TRPC6 potentiation by TRPC4 potentiator hits, confirmation, selectivity assay for TRPC4 potentiator project, HEK293 cells, membrane potential dye, duplicate (AID 434952;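 active means compound raising the membrane signal above positive-control mean plus 3 SD in both repeats, and a primary screen hit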); details: HEK293 TRPC6, membrane potential dye fluorescence, at 10 µM, maximal acetylcholine added after compound; active compounds read high
[11] = molecular target: Short transient receptor potential channel 4 (Mus musculus) (UniProt Q9QUQ5); test: calcium flux activators in TRPC4/5HT1a cells, counter-screen for TRPC4 activator project, cell-based, second counter screen, HEK293 TRPC4/5HT1a, Fluo-4 (AID 434977;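 active means calcium signal rise above buffer-control mean plus 5 SD in both duplicates, and also a hit in the primary screen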;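 on activation: plate controls were assay buffer for no effect and maximal serotonin response for full effect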); details: Fluo-4 calcium flux, at 10 µM; active compounds read high
[12] = calcium flux inhibitors in TRPC4/5HT1a cells, confirmation, counter-screen for TRPC4 inhibitor project, cell-based, second counter screen, HEK293 TRPC4/5HT1a, Fluo-4 (AID 434978;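 active means primary screen active whose calcium signal fell more than 3 SD beyond the full-serotonin control mean in both duplicate plates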;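 on outcome: serotonin given first at submaximal then at maximal dose after compound preincubation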); details: Fluo-4 calcium flux, at 10 µM, serotonin added to trigger calcium flux; active compounds read high
[13] = system: TRPC4 (mouse), co-expressed with 5HT1a in HEK293; test: calcium flux potentiators in TRPC4/5HT1a cells, confirmation, counter-screen for TRPC4 potentiator project, cell-based, second counter screen, HEK293 TRPC4/5HT1a, Fluo-4 (AID 434979;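 active means signal rise over 3 SD above mean of control wells given weak agonist, in both repeats and first screen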); details: Fluo-4 calcium flux, at 10 µM, serotonin added at its EC20 dose; active compounds read high
[14] = calcium flux activation in mu-opioid HEK293 cells, confirmation, counter-screen for TRPC4 activator project, cell-based, HEK293 mu-opioid receptor line (AID 449723;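 active means hit in primary screen, with calcium signal over 5 SD above buffer well mean in both duplicates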;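 further: counter screen cells carry the mu-opioid receptor alone and lack TRPC4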); details: Fluo-4 calcium fluorescence, at 10 µM; active compounds read high
[15] = calcium flux enhancement in mu-opioid HEK293 cells, confirmation, counter-screen for TRPC4 allosteric potentiator project, cell-based, HEK293 mu-opioid receptor line (AID 449724;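 active means calcium signal rise more than 3 SD above the low-dose agonist control mean, in both duplicate plates and the primary screen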); details: Fluo-4 calcium flux, at 10 µM, compound added before EC20 DAMGO stimulus; active compounds read high
[16] = thallium flux activation in parental CHO cells, counter-screen for KCNQ1 potentiator project (AID 493006;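 active means duplicate-averaged activation above buffer control mean plus 5 SD of those controls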;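 further: fluorescence ratio of max minus min over baseline after K+ and Tl+ depolarization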); details: parental CHO-K1 cells, FluxOR thallium flux, at 10 µM; active compounds read high
[17] = molecular target: Potassium voltage-gated channel subfamily KQT member 1 (Homo sapiens) (UniProt P51787); test: KCNQ1 potassium channel potentiators, confirmation, FluxOR thallium flux, CHO cells, duplicates (AID 493007;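 active means potentiation averaged over duplicate wells exceeding buffer-only control mean by more than 3 SD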;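 further: 0% = buffer-only wells and 100% = R-L3 activator control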); details: KCNQ1 cell line, FluxOR thallium flux fluorescence, at 10 µM; active compounds read high, % of reference activator effect, buffer zero
[18] = molecular target: Potassium voltage-gated channel subfamily KQT member 2 (Rattus norvegicus) (UniProt O88943); test: rat KCNQ2 channel potentiation, selectivity assay for KCNQ1 potentiator project, KCNQ2-CHO-K1 cells (AID 493009;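 active means mean duplicate potentiation above the buffer control mean plus 5 SD of buffer wells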;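 further: assay conditions were tuned for KCNQ1 rather than KCNQ2 modulators; signal is max minus min fluorescence divided by baseline after thallium stimulus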); details: FluxOR thallium flux fluorescence, at 10 µM; active compounds read high, scaled: buffer 0, activator control 100
[19] = molecular target: Potassium voltage-gated channel subfamily KQT member 1 (Homo sapiens) (UniProt P51787); test: KCNQ1 channel current potentiators, confirmation, orthogonal assay for KCNQ1 potentiator project, IonWorks patch clamp, KCNQ1-CHO cells (AID 493184;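 active means current rise at least 3 SD above the untreated control mean in each of two repeat wells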); details: automated patch clamp current, at 10 µM; active compounds read high

Sequence of Short transient receptor potential channel 6 (Mus musculus) (Q61143 whole entry, looked up): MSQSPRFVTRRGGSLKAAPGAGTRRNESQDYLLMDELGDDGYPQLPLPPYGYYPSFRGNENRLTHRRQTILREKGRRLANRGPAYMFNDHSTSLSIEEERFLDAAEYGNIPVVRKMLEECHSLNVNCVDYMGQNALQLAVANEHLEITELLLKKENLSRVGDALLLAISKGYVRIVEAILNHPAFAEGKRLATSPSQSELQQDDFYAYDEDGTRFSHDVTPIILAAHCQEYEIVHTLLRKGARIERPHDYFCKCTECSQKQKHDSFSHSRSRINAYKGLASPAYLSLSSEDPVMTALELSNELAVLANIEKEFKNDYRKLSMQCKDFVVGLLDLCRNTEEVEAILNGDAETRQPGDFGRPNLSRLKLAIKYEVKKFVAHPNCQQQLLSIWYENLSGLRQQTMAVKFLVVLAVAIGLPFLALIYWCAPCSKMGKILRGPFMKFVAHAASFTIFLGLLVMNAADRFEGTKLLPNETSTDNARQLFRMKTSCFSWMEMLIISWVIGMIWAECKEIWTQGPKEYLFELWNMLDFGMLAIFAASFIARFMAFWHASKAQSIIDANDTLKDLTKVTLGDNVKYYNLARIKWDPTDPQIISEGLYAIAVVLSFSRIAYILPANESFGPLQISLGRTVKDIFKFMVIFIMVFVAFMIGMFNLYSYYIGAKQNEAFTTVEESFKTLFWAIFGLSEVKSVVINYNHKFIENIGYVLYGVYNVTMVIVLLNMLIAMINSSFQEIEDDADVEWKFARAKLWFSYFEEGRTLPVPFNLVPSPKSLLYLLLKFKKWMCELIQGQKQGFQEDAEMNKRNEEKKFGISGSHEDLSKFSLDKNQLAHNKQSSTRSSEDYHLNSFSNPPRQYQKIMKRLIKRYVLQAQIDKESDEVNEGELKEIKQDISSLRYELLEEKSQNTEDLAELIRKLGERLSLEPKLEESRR
Sequence of Short transient receptor potential channel 4 (Mus musculus) (Q9QUQ5 whole entry, looked up): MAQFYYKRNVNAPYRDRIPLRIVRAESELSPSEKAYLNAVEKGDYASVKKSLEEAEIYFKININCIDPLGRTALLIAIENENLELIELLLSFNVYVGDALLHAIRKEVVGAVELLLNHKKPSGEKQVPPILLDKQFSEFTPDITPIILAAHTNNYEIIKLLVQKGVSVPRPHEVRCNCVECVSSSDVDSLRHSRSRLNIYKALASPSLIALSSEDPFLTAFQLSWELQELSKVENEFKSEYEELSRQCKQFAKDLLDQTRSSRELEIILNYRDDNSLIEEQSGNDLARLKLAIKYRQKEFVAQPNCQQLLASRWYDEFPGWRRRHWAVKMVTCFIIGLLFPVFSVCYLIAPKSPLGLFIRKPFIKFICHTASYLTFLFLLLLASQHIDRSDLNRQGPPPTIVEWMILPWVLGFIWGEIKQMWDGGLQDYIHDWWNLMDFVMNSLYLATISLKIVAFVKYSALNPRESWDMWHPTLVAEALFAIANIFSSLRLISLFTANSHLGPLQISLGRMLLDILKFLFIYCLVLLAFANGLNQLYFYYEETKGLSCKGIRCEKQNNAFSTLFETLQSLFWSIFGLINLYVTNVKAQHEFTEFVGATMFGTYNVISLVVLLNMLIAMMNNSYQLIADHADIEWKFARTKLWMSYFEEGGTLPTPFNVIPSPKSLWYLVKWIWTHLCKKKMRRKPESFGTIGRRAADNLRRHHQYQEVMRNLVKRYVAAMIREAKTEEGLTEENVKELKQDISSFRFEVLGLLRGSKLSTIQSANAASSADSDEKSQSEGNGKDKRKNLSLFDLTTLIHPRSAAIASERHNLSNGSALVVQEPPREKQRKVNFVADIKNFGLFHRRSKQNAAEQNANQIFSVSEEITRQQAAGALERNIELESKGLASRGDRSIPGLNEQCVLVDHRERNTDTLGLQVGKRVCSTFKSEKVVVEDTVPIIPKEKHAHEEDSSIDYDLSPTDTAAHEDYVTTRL
Sequence of Potassium voltage-gated channel subfamily KQT member 1 (Homo sapiens) (P51787 whole entry, looked up): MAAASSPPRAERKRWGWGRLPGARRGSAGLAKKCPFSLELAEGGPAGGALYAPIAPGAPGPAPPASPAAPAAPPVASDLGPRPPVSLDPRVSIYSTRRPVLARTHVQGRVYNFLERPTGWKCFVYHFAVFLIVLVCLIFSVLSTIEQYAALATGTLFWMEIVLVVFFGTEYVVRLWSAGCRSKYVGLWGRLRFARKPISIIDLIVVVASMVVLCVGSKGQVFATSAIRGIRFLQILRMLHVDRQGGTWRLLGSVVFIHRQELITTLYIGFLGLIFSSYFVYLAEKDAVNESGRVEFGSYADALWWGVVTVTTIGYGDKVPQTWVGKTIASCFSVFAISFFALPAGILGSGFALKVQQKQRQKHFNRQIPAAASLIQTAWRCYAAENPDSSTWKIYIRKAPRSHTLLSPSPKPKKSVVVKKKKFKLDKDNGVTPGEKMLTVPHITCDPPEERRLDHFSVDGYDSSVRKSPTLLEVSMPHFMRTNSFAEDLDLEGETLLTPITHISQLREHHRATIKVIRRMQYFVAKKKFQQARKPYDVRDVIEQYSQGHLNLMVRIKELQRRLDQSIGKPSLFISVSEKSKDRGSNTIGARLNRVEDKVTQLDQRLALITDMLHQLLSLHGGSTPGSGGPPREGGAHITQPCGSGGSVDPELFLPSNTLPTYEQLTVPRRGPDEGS
Sequence of Potassium voltage-gated channel subfamily KQT member 2 (Rattus norvegicus) (O88943 whole entry, looked up): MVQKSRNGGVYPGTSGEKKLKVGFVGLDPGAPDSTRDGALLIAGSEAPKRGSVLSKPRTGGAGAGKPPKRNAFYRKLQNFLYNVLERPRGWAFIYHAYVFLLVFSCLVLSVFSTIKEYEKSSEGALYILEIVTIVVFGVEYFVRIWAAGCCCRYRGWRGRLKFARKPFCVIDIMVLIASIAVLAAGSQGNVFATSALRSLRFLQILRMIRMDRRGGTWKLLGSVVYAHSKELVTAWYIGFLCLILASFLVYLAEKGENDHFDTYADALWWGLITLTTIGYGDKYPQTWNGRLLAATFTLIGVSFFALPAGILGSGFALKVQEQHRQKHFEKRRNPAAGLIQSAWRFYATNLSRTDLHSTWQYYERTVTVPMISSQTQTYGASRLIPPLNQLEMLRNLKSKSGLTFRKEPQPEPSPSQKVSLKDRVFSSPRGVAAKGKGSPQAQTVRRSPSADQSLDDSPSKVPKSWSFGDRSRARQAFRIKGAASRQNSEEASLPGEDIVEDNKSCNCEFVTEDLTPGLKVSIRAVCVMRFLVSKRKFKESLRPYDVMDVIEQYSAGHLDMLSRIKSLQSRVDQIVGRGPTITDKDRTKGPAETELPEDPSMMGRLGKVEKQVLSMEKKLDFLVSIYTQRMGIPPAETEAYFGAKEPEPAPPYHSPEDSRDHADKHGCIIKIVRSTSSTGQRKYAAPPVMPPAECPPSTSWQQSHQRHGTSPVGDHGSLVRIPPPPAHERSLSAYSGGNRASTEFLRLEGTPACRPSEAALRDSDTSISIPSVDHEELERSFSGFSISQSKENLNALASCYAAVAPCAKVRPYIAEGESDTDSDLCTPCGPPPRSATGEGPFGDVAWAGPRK

CCn1cc(CN2CCC(n3nccc3NC(=O)CCCc3ccccc3)CC2)cn1
active: inhibition [5] 95% | inhibition [6] 58% | activation [9] 36%
inactive: outcome [1] | outcome [2] | outcome [3] | outcome [4] | outcome [7] | outcome [8] | outcome [10] | outcome [11] | outcome [12] | outcome [13] | outcome [14] | outcome [15]

CC(C)(C)c1ccc(C(=O)NC(=S)NNC(=O)COc2ccccc2)cc1
active: inhibition [5] 78% | activation [11] 16.6% | inhibition [12] 27.8% | activation [16] 186% | potentiation [17] 59.5% | potentiation [18] 208%
inactive: outcome [1] | outcome [2] | outcome [3] | outcome [4] | outcome [6] | outcome [7] | outcome [8] | outcome [9] | outcome [10] | outcome [13] | outcome [14] | outcome [15] | outcome [19]

O=C(NCc1ccccc1)C1=C[C@H](c2ccc3c(c2)OCO3)C[C@H](OCc2ccc(CO)cc2)O1
inactive: outcome [2] | outcome [3] | outcome [4] | outcome [5] | outcome [6] | outcome [7] | outcome [8] | outcome [9] | outcome [10] | outcome [13] | outcome [14] | outcome [15]
active: activation [1] 142% | activation [11] 115% | inhibition [12] 18.1%

Cc1ccccc1OCC(O)Cn1c(=N)n(Cc2ccccc2)c2ccccc21 (centres undefined)
inactive: outcome [2] | outcome [3] | outcome [4] | outcome [6] | outcome [7] | outcome [10] | outcome [13] | outcome [15]
active: activation [1] 70% | inhibition [5] 84% | inhibition [8] 39.5% | activation [9] 52.5% | activation [11] 9.48% | inhibition [12] 38% | activation [14] 18.7%

CN1C2C=C(N(CCc3c[nH]c4ccccc34)C(=O)c3ccc(Cl)cc3)CC1CC2 (centres undefined)
inactive: outcome [2] | outcome [3] | outcome [4] | outcome [5] | outcome [7] | outcome [8] | outcome [9] | outcome [10] | outcome [11] | outcome [12] | outcome [13] | outcome [14] | outcome [15]
active: activation [1] 130% | inhibition [6] 80%

CN(C)CCCN(C(=O)c1ccc(S(=O)(=O)N(C)C)cc1)c1nc2ccc(F)cc2s1
inactive: outcome [2] | outcome [3] | outcome [4] | outcome [5] | outcome [7] | outcome [8] | outcome [9] | outcome [10] | outcome [11] | outcome [12] | outcome [13] | outcome [14] | outcome [15]
active: activation [1] 59% | inhibition [6] 37%

CN(C)C(CNC(=O)C1CCN(S(=O)(=O)c2cccc(C(F)(F)F)c2)CC1)c1ccccc1 (centres undefined)
active: inhibition [6] 85%
inactive: outcome [1] | outcome [2] | outcome [3] | outcome [4] | outcome [5] | outcome [7] | outcome [8] | outcome [9] | outcome [10] | outcome [11] | outcome [12] | outcome [13] | outcome [14] | outcome [15]

CN(C)C(CNC(=O)c1cc2ccccc2oc1=O)c1ccccc1 (centres undefined)
active: activation [1] 65% | inhibition [6] 76%
inactive: outcome [2] | outcome [3] | outcome [4] | outcome [5] | outcome [7] | outcome [8] | outcome [9] | outcome [10] | outcome [11] | outcome [12] | outcome [13] | outcome [14] | outcome [15]

Cc1ccccc1C(=O)Nc1c(C(=O)N(CCN(C)C)Cc2ccco2)oc2ccccc12
active: activation [1] 84% | activation [9] 33.5%
inactive: outcome [2] | outcome [3] | outcome [4] | outcome [5] | outcome [6] | outcome [7] | outcome [8] | outcome [10] | outcome [11] | outcome [12] | outcome [13] | outcome [14] | outcome [15]

OC1(c2ccccc2)CN(c2ccccc2)C2=[N+]1CCS2 (centres undefined)
active: inhibition [5] 89% | activation [9] 34%
inactive: outcome [1] | outcome [2] | outcome [3] | outcome [4] | outcome [6] | outcome [7] | outcome [8] | outcome [10] | outcome [11] | outcome [12] | outcome [13] | outcome [14] | outcome [15]

COc1ccc(C(CNC(=O)c2cccc3cccnc23)N(C)C)cc1 (centres undefined)
inactive: outcome [2] | outcome [3] | outcome [4] | outcome [5] | outcome [7] | outcome [8] | outcome [10] | outcome [11] | outcome [12] | outcome [13] | outcome [14] | outcome [15]
active: activation [1] 132% | inhibition [6] 80% | activation [9] 33%

Cc1c(C(=O)N(Cc2cccs2)C2CCS(=O)(=O)C2)oc2ccccc12 (centres undefined)
inactive: outcome [1] | outcome [2] | outcome [3] | outcome [4] | outcome [6] | outcome [7] | outcome [8] | outcome [10] | outcome [11] | outcome [12] | outcome [13] | outcome [14] | outcome [15]
active: inhibition [5] 97% | activation [9] 56.5%

O=c1c2c(-c3ccccc3)csc2ncn1/N=C/c1cccc([N+](=O)[O-])c1O
active: inhibition [5] 90% | inhibition [6] 39% | activation [11] 36.1% | inhibition [12] 27.2%
inactive: outcome [1] | outcome [2] | outcome [3] | outcome [4] | outcome [7] | outcome [8] | outcome [9] | outcome [10] | outcome [13] | outcome [14] | outcome [15]

COc1ccc(Cl)cc1NC(=O)CNCC(c1ccccc1)N(C)C (centres undefined)
inactive: outcome [1] | outcome [2] | outcome [3] | outcome [4] | outcome [7] | outcome [8] | outcome [10] | outcome [11] | outcome [12] | outcome [13] | outcome [14] | outcome [15]
active: inhibition [5] 100% | inhibition [6] 60% | activation [9] 52.5%
